In the library only some 3.3% were active in any assay of this set; here they are far more common.
Cl transport mod – modulates chloride dependent transport by human KCC2. Q9H2X9. KCC2 cells, thallium flux FluoZin-2 fluorescence. 190,000 compounds, 2.2% hits. B-score of Tl+ flux slope (higher = more flux/activation; lower = inhibition) at 10 µM;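 active means thallium flux slope and its plate-corrected score both differing from the plate sample mean at a set confidence after two filtering rounds, in either direction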;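 further: slope of fluorescence scaled to starting intensity during 10 to 20 s after thallium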
Calb FLC – affects C. albicans growth with fluconazole; C. albicans CaCi-2 (fluconazole-resistant clinical isolate) + fluconazole, Alamar Blue growth, 48 h; growth inhibition, % (concentration not given with the values); 300,000 compounds, 0.57% hits; AID 1979;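 active means growth inhibition above about 58% in most replicates, limit read from the data, passing the limit was not always enough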;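 further: all wells also contain fluconazole at 8 µg/ml as a sub-toxic cotreatment; 0% = median of DMSO wells and 100% = median of geldanamycin control wells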
Efflux pump mplx – antifungal efflux pump inhibition, Nile Red retention; inhibition, % at 10 µM; S. cerevisiae Candida pump triplex; 330,000 compounds, 0.44% hits; AID 485275;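 active means plate passing quality check with inhibition over a set limit, or well fluorescence over plate mean plus 4 SD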;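 further: Nile Red retained in pooled yeast measured as flow cytometry median fluorescence; 0% = buffer negative control and 100% = Enniatin B positive control; higher means more Nile Red kept so more efflux inhibition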
Cardio protect – modulators protecting cardiomyocytes from myocardial damage | protection from H2O2 cell death, % at 20 µM | AID 588492 | 360,000 compounds, 0.63% hits | H9c2 cardiomyocytes, H2O2 injury protection, ATPLite, 2 h;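 active means compounds giving at least 50% protection of heart cells from peroxide-induced death in the single-dose screen, raw or plate-pattern-corrected value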;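 further: 0% = DMSO wells with peroxide and 100% = DMSO wells without peroxide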
PHOSPHO1 block – PHOSPHO1 (human) inhibition; inhibition, % at 13.3 µM; Q8TCT1; recombinant PHOSPHO1, absorbance phosphatase assay; 290,000 compounds, 1.1% hits; in the data active means inhibition above about 60%
Target sequence (Q8TCT1 whole entry, looked up): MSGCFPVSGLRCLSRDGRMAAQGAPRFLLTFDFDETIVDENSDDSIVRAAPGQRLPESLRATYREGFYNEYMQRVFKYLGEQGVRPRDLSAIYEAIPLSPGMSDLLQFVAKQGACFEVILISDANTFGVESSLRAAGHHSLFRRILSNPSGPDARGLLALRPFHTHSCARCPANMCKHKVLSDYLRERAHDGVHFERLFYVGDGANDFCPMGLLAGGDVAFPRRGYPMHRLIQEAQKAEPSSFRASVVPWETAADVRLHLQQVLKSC
* = called active by the depositor.

For Cc1ccc(C(C)NC(=O)c2cc3cc(Br)ccc3oc2=N)cc1 (configuration not stated) the results were Calb FLC 8.1, Efflux pump mplx 0.1, Cardio protect -2.2 and PHOSPHO1 block 23.3.
For Cc1ccc(NC(=O)CCn2cc(C(F)(F)F)ccc2=O)cc1 the results were Cl transport mod 0.227, Calb FLC 3.1, Efflux pump mplx 0.1, Cardio protect 4.7 and PHOSPHO1 block 44.1.
`Clc1cc2cccnc2c2ncccc12` gave Efflux pump mplx 0.1 and Cardio protect 32.3.
Screening Cn1c(/C(C#N)=C(\O)CN2CCN(Cc3ccccc3)CC2)nc2ccccc21 returned Cl transport mod -6.06*, Calb FLC 2.6, Efflux pump mplx 0.1, Cardio protect 2.2 and PHOSPHO1 block 34.2.
For Cc1ccccc1N1CCN(CCN2C(=O)CC(=C3c4ccccc4-c4ccccc43)C2=O)CC1 the results were Cl transport mod -0.132, Calb FLC 89.9*, Efflux pump mplx -0.1 and Cardio protect -3.7.
Cc1cc2ccccn2c1C(=O)c1ccc(Cl)cc1 was read as Cl transport mod -0.323, Calb FLC -13.4, Efflux pump mplx -0.1, Cardio protect -2.3 and PHOSPHO1 block 63.9*.
`O=C1CC(c2ccccc2)CC(=NCCO)/C1=C(\O)CCCN1C(=O)c2ccccc2C1=O` (configuration not stated) gave Cl transport mod -0.799, Calb FLC 64.1*, Efflux pump mplx 0.1, Cardio protect 2.3 and PHOSPHO1 block 11.2.
`COc1ccnc(Oc2ccccc2)c1C(=O)N/C=N/OCc1ccccc1` gave Cl transport mod -0.0938, Calb FLC -24.9, Efflux pump mplx 0.0, Cardio protect 2.7 and PHOSPHO1 block 19.5.
For CC1CN(C(=O)CCC(=O)N2CCCCC2)c2ccccc2O1 (configuration not stated) the results were Calb FLC -12.6, Efflux pump mplx 0.1, Cardio protect 9.3 and PHOSPHO1 block -10.8.
For COc1cc(C2/C(=C(\O)c3ccc4c(c3)CC(C)O4)C(=O)C(=O)N2CCCn2ccnc2)cc(OC)c1OC (configuration not stated) the results were Calb FLC -1.8, Efflux pump mplx 0.2, Cardio protect -1.9 and PHOSPHO1 block 43.5.
`CC1CCc2sc3ncnc(N4CCOCC4)c3c2C1` (configuration not stated) gave Cl transport mod 0.375, Calb FLC 4.7, Efflux pump mplx 0.0, Cardio protect 0.3 and PHOSPHO1 block 5.8.
`Cc1nnc(NC(=O)c2ccc(S(=O)(=O)N(C)Cc3ccccc3)cc2)o1` gave Calb FLC 87.4*, Efflux pump mplx 0.0, Cardio protect 8.1 and PHOSPHO1 block -1.6.
For COc1ccc(NC(C)=O)cc1S(=O)(=O)Nc1ccc(C(=O)N2CCCC2)cc1 the results were Cl transport mod -0.251, Calb FLC -0.6, Efflux pump mplx -0.2, Cardio protect -5.1 and PHOSPHO1 block 9.0.
Cc1oc(-c2ccc(Cl)cc2)cc1-c1nn2c(-c3ccco3)nnc2s1 was read as PHOSPHO1 block 92.3*.
Screening O=[N+]([O-])c1ccc(C2=NCCO2)cc1 returned Cl transport mod -0.0145, Calb FLC 1.0, Efflux pump mplx 0.3, Cardio protect -0.5 and PHOSPHO1 block 0.1.
For O=Nc1c(O)c2ccccc2c2ccccc12 the results were Calb FLC 94.3*, Efflux pump mplx -0.3 and Cardio protect -6.6.
CCCc1cc(=O)n2[nH]cnc2n1 was read as Cl transport mod -0.0181, Calb FLC -11.7, Efflux pump mplx 0.0, Cardio protect 3.8 and PHOSPHO1 block 60.8*.
Screening Cc1nnc(NC(=O)CSc2nc3ccccc3[nH]2)s1 returned Cl transport mod -0.357, Calb FLC 28.0, Efflux pump mplx 0.3, Cardio protect 10.9 and PHOSPHO1 block 32.6.
Screening Cc1ccc(C(=O)CC(=O)c2ccc(C(C)(C)C)cc2)cc1 returned Cl transport mod 0.504, Calb FLC 108.5*, Efflux pump mplx -0.1, Cardio protect 20.6 and PHOSPHO1 block 32.8.
`CCn1nc([N+](=O)[O-])c(C(C#N)c2nc3cc(C(F)(F)F)ccc3s2)c(Cl)c1=O` (configuration not stated) gave Cl transport mod -5.68*, Calb FLC 23.8, Efflux pump mplx -0.3, Cardio protect -20.8 and PHOSPHO1 block 11.5.
`COc1ccc(CCC(=O)N2CC(C)OC(C)C2)cc1` (configuration not stated) gave Cl transport mod 0.0218, Calb FLC 89.4*, Efflux pump mplx 0.0, Cardio protect 5.6 and PHOSPHO1 block -8.3.
For O=C(CNC(=O)c1cccs1)Nc1cccc(S(=O)(=O)N2CCOCC2)c1 the results were Cardio protect -0.6.
`C=CCNc1nnc(SC2CC(=O)N(c3ccc(OC)cc3)C2=O)s1` (configuration not stated) gave Calb FLC -1.2, Efflux pump mplx 0.0, Cardio protect -26.1 and PHOSPHO1 block 92.8*.
For CN(C)C(=O)COc1ccc(S(=O)(=O)c2ccc(OCC(=O)N(C)C)cc2)cc1 the results were Calb FLC -3.6, Efflux pump mplx 0.0, Cardio protect 5.6 and PHOSPHO1 block 17.9.
For COc1ccnc(Oc2cccc(C(F)(F)F)c2)c1C(=O)N/C=N/OCc1ccccc1F the results were Cl transport mod 0.0933, Calb FLC 108.3*, Efflux pump mplx -0.5, Cardio protect 10.5 and PHOSPHO1 block 23.9.
Screening CC1=CC(=O)c2c(O)ccc(O)c2C1=O returned Cl transport mod -5.07*, Efflux pump mplx 1.0* and PHOSPHO1 block 27.7.
Screening COc1ccc(-c2cc(C3CCN(Cc4cccc(C(F)(F)F)c4)CC3)[nH]n2)cc1 returned Cl transport mod 0.0505, Calb FLC 70.3*, Efflux pump mplx -0.1, Cardio protect -10.3 and PHOSPHO1 block 19.5.
`COc1cccc(/C=N/NC(=O)CN2CC(c3ccccc3)CC2=O)c1O` (configuration not stated) gave Cl transport mod -0.519, Calb FLC -3.7, Efflux pump mplx 0.0, Cardio protect 56.4* and PHOSPHO1 block 4.7.
Cc1cccc(-n2nnnc2SCC(=O)c2cc(C)n(Cc3ccco3)c2C)c1 was read as Calb FLC 2.1, Efflux pump mplx 0.2, Cardio protect -2.8 and PHOSPHO1 block 75.9*.
For CCc1ccc(OCC(=O)NC2CCCCC2)c(Br)c1 the results were Calb FLC -12.7, Efflux pump mplx -0.2, Cardio protect -5.6 and PHOSPHO1 block 25.0.
`N#CCCN1CCN(C(=S)c2ccc(-c3cc(Cl)ccc3Cl)o2)CC1` gave Calb FLC -6.2, Efflux pump mplx -0.1, Cardio protect -2.9 and PHOSPHO1 block 73.5*.
Screening O=C(N/N=C/c1c(O)ccc2ccccc12)c1cccnc1 returned Calb FLC 100.0*, Efflux pump mplx 0.9, Cardio protect 30.3 and PHOSPHO1 block -3.4.
Screening Cc1ccc(NC(=S)NCc2ccc3[nH]c4c(c3c2)CCCC4)cc1 returned Cl transport mod 0.00476, Calb FLC -9.2, Efflux pump mplx 0.1, Cardio protect -15.0 and PHOSPHO1 block -3.7.

Screens from PubChem.
